Measured values: the supplement of paper PMC5662767
Where a name gives a salt, the structure may show the parent alone.

system: Drosophila S2 cl14 SmoIP sensor cells; assay: normalized SmoIP GFP fluorescence (untreated unstimulated = 0%, untreated Hh-stimulated = 100%); higher = more Smo activation sensor fluorescence; conditions: stimulation: mock conditioned medium (-Hh); compound concentration: 2 uM; 24 h
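Further: flow cytometry read-out as median GFP intensity of gated cells, compounds added 30 min before Hh-conditioned or mock medium, mock-treated cells serving as unstimulated baseline.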

| SMILES | normalized SmoIP GFP fluorescence [%] |
| --- | --- |
| C[C@H](Nc1ncnc2nc[nH]c12)c1cc2cccc(Cl)c2c(=O)n1-c1ccccc1 | -4.24 |
| O=C(Nc1ccccc1)N1CCN(c2nc(-c3ccccc3)ns2)CC1 | -0.889 |
| O=C(N/N=C/c1ccc(O)c(O)c1)c1cc2ccccc2cc1O [dynasore] | 1.24 |
| COc1cc(Nc2ncc3c(n2)-c2ccc(Cl)cc2C(c2c(F)cccc2OC)=NC3)ccc1C(=O)O | 83 |
| Cc1c(-c2ccccc2)oc2c(C(=O)OCCN3CCCCC3)cccc2c1=O [flavoxate-hcl] | 0.474 |
| CC(=O)O/N=C1\C(=O)N(Cc2cc(Cl)ccc2Cl)c2ccc(Cl)cc21 | -2.93 |
| O=C(/C=C\n1cnc(-c2cc(C(F)(F)F)cc(C(F)(F)F)c2)n1)NNc1cnccn1 | 1.33 |
| N#Cc1c(O)c2c(-c3ccc(-c4ccccc4O)cc3)csc2[nH]c1=O | 6.28 |
| O=C(Nc1cccc(Cl)c1)Nc1ncc(CCNc2ncnc3ccsc23)s1 | 11 |
| CC(C)c1noc(N2CCC(COc3ccc(-c4ccc(S(C)(=O)=O)cc4)nc3)CC2)n1 | -3.09 |
| N#Cc1ccc2[nH]c(O)c(-c3ccc(CN4CCOCC4)cn3)c2c1 | -4.35 |
| NC(=O)c1ccc(-c2nc(-c3ccccn3)c(-c3ccc4c(c3)OCO4)[nH]2)cc1 | -2.96 |
| COc1cc2c(cc1OC)CC(=O)N(CCCN(C)C[C@@H]1Cc3cc(OC)c(OC)cc31)CC2 [ivabradine-hcl-procoralan] | -11.2 |
| CC(C)C[C@H](NC(=O)[C@H](Cc1ccccc1)NC(=O)c1cnccn1)B(O)O [Bortezomib] | 52.4 |
| NC1(c2ccc(-c3nc4ccn5c(=O)[nH]nc5c4cc3-c3ccccc3)cc2)CCC1 | 16.8 |
| CC(C)n1c(/C=C/[C@@H](O)C[C@@H](O)CC(=O)O)c(-c2ccc(F)cc2)c2ccccc21 [Fluvastatin-Sodium(Lescol] | -7.6 |
| CCNC(=O)Nc1ccc(-c2nc3c(c(N4CCOC[C@@H]4C)n2)CCN(C2COC2)C3)cc1 | -0.151 |
| Cn1cc(-c2ccc3nnc(C(F)(F)c4ccc5ncccc5c4)n3n2)cn1 | -2.42 |
| CNC(=O)c1ccc(N2C(=S)N(c3cnc(C#N)c(C(F)(F)F)c3)C(=O)C23CCC3)cc1F | -0.0369 |
| COc1ccccc1N1CCN(CCN(C(=O)C2CCCCC2)c2ccccn2)CC1 | 7.01 |

| SMILES | normalized SmoIP GFP fluorescence [%] |
| --- | --- |
| NC(=O)c1ncn([C@@H]2O[C@H](CO)[C@@H](O)[C@H]2O)c1N [Acadesine] | -15.4 |
| COc1ccc2cccc(CCNC(C)=O)c2c1 [Agomelatine] | 5.66 |
| C[C@@H]1C(=O)O[C@H]2C[C@@]34[C@H]5C[C@@H](C(C)(C)C)[C@]36[C@@H](OC(=O)[C@@H]6O)O[C@@]4(C(=O)O5)[C@]21O [ginkgolide-a] | -2.08 |
| CC(C)(O)[C@H]1CC[C@@](C)([C@H]2[C@@H](O)C[C@@]3(C)[C@@H]4C[C@H](O[C@@H]5O[C@H](CO)[C@@H](O)[C@H](O)[C@H]5O)[C@H]5C(C)(C)[C@@H](O[C@@H]6OC[C@@H](O)[C@H](O)[C@H]6O)CC[C@@]56C[C@@]46CC[C@]23C)O1 [astragaloside-a] | -16.8 |
| CC(C)(C)c1cnc(CSc2cnc(NC(=O)C3CCNCC3)s2)o1 | 66 |
| CC[C@H](CO)Nc1nc(NCc2ccccc2)c2ncn(C(C)C)c2n1 [Roscovitine] | 5.12 |
| CC(=O)Oc1cc2c(s1)CCN(C(C(=O)C1CC1)c1ccccc1F)C2 (centres undefined) [Prasugrel] | -2.42 |
| CN(C)CCN(Cc1ccccc1)c1ccccn1 [tripelennamine-hydrochloride] | -3.9 |
| OC[C@@H](O)CN1CCN(c2ccccc2)CC1 [levodropropizine] | -2.93 |
| Nc1ncnc2c1c(-c1cnc3[nH]ccc3c1)nn2C1CCCC1 | -17.9 |
| C/C=C1\[C@H]2C=C(C)C[C@]1(N)c1ccc(=O)[nH]c1C2 [(-)-Huperzine-A] | -7.42 |
| CC(C)(C)c1cc(NC(=O)Nc2ccc(-c3cn4c(n3)sc3cc(OCCN5CCOCC5)ccc34)cc2)no1 | 8.79 |
| CNCc1ccc(C)c(NC(=O)c2ccc(Nc3nc(-c4ccccc4)c4ccccc4n3)cc2)c1 | 11.6 |
| Cn1cnc2c(F)c(Nc3ccc(Br)cc3F)c(C(=O)NOCCO)cc21 | 23 |
| CCCC(C)NC(=O)c1ccc(Cl)c(Cl)c1 (centres undefined) | -4.7 |
| C[S+]([O-])c1ccc(-c2nc(-c3ccc(F)cc3)c(-c3ccncc3)[nH]2)cc1 (centres undefined) | -5.98 |
| CCN1CCCC1CNC(=O)c1cc(S(=O)(=O)CC)c(N)cc1OC (centres undefined) [Amisulpride] | 3.51 |
| CC1CCN(CC[C@H]2CCCN2S(=O)(=O)c2cccc(O)c2)CC1 | 1.21 |
| CO[C@H]1C[C@@H]2CC[C@@H](C)[C@@](O)(O2)C(=O)C(=O)N2CCCC[C@H]2C(=O)O[C@H]([C@H](C)C[C@@H]2CC[C@@H](OC(=O)C(C)(CO)CO)[C@H](OC)C2)CC(=O)[C@H](C)/C=C(\C)[C@@H](O)[C@@H](OC)C(=O)[C@H](C)C[C@H](C)/C=C/C=C/C=C/1C [Temsirolimus] | -1.56 |
